The nature of assay [1]: NCI Yeast Anticancer Drug Screen. Data for the rad50 strain (AID 155).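 Note: 0% = growth of vehicle-only cultures of the same strain.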 The conditions noted are these: S. cerevisiae rad50 strain growth inhibition; at 50.0 µM; active compounds read high. In short, it runs like this:
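DNA repair mutant yeast, compound exposure, growth read-out; inhibition is taken relative to vehicle.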

Assay [2] is described as follows: NCI Yeast Anticancer Drug Screen. Data for the mec2-1 strain (AID 157). The conditions noted are these: S. cerevisiae mec2-1 strain, at 50.0 µM, active compounds read high. In short, it runs like this:
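Readout is yeast growth inhibition, normalised to vehicle-treated controls, in the mec2-1 strain exposed to compound.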

Assay [3] is described as follows: NCI Yeast Anticancer Drug Screen. Data for the sgs1 mgt1 strain (AID 161).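 Note: 0% = growth of cultures given vehicle only.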 The conditions noted are these: S. cerevisiae sgs1 mgt1 strain, at 50.0 µM, active compounds read high. In outline:
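Yeast cells carrying a defined DNA-repair defect were exposed to test compounds. Growth inhibition was measured relative to vehicle-treated controls.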

Assay [4] can be described thus: NCI Yeast Anticancer Drug Screen. Data for the cln2 rad14 strain (AID 165).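 Note: 0% = growth equal to vehicle treated cultures.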 The conditions noted are these: S. cerevisiae cln2 rad14 strain, at 50.0 µM, active compounds read high. In outline:
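Relative to vehicle controls, growth inhibition of compound-treated cln2 rad14 yeast was recorded.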

Assay [5] in a line: NCI Yeast Anticancer Drug Screen. Data for the bub3 strain (AID 167). The conditions noted are these: S. cerevisiae bub3 mutant strain, at 50.0 µM, active compounds read high. In outline: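 In this screen, a yeast mutant lacking normal mitotic checkpoint function is challenged with compound. Relative growth versus vehicle gives the inhibition value.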
Assay [6] in a line: NCI Yeast Anticancer Drug Screen. Data for the mlh1 rad18 strain (AID 175). The conditions noted are these: S. cerevisiae mlh1 rad18 strain growth inhibition; at 50.0 µM; active compounds read high. In outline:
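Test agents were incubated with a yeast strain of defined genotype (DNA damage repair defect). Inhibition of growth was derived by comparison with vehicle-exposed cultures.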

Data on 37 compounds can be found in PubChem BioAssay (NCI).

About 79,000 compounds went through this panel and 15% of them were active in at least one assay; those are over-represented in the sample as a whole. Values without a mark were called inactive. Activity calls are given as the source filed them. Cut-off read from the data, not from the text of the source: active = growth inhibition above about 70%; inactive = the rest.

Regarding `CCOC(=O)C(=O)C1CCCC(C)C1=O` (configuration not stated), the growth inhibition in assay [1] is 16%; in assay [2], 11.8%; in assay [3] it was -16.6%; in assay [4] it was -43.1%; in assay [5], 10.8%; in assay [6] it was 1.05%.

In the case of `O=C(Cc1ccccc1)NN1C(=O)/C(=C\c2ccccc2O)SC1=Nc1ccccc1`, the growth inhibition is 1.15% in assay [1]; -6.3% in assay [2]; 31.4% in assay [3]; 13.5% in assay [4]; -6.95% in assay [5]; 7.25% in assay [6].

With `CCN(C(=S)Nc1cccc2ccccc12)c1ccccc1`, the growth inhibition is -4.05% in assay [1]; -11.3% in assay [2]; 11.7% in assay [3]; 2.4% in assay [4]; -3.65% in assay [5]; -7.9% in assay [6].

For `CCN(CC)Cc1cc(C(C)(C)CC)cc(-c2ccccc2)c1O`, the growth inhibition in assay [1] was -11.2%; in assay [2], -33.6%; in assay [3] it was -12.6%; in assay [4] it was -24.9%; in assay [5], 8.5%; in assay [6] it was -4.1%.

As for `O=c1c([OH2+])c(-c2ccc(O)cc2[O-])oc2cc(O)cc([O-])c12.O=c1c([OH2+])c(-c2ccc(O)cc2[O-])oc2cc(O)cc([O-])c12.[Ti+4]`, the growth inhibition in assay [1] was -43.4%; in assay [2], 27.2%; in assay [3] it was 7.95%; in assay [4] it was 8.2%; in assay [5] it was 2.55%; in assay [6], 10.2%.

`NC(=O)c1ncn2c(=O)n(CCCl)nnc12`: the growth inhibition was -17.2% in assay [1]; -9.4% in assay [2]; 1.4% in assay [3]; 19.5% in assay [4]; -4.15% in assay [5]; -47.2% in assay [6].

Regarding `C=C1C(=O)OC2C1C(OC(=O)/C(=C/CO)CO)CC1(CO1)C1CC=C(C)C21` (configuration not stated), the growth inhibition was 32.2% in assay [1]; 8.05% in assay [2]; 19.8% in assay [3]; -2.15% in assay [4]; -1.95% in assay [5]; 9.6% in assay [6].

Turning to `O=c1[nH]nc(-c2ccccc2)c2c1[nH]c1ccccc12`, the growth inhibition in assay [1] was -13.8%; in assay [2], -15.7%; in assay [3] it was -0.85%; in assay [4] it was -33.9%; in assay [5], -12.4%; in assay [6] it was -12.1%.

For `CC(=O)Nc1cc2c(cc1Cl)[nH]c(=O)c1ccccc12`, the growth inhibition is 8.1% in assay [1]; -10.9% in assay [2]; -19.8% in assay [3]; -3.25% in assay [4]; 11.4% in assay [5]; 7.5% in assay [6].

Regarding `COc1ccccc1C(=O)N/N=C/c1ccncc1`, the growth inhibition in assay [1] was -2.85%; in assay [2], 24.5%; in assay [3], 5.7%; in assay [4], -5.7%; in assay [5] it was 20.2%; in assay [6], 9.8%.

For the compound `O=C(O)c1cc(=O)[nH]c2ccccc12`, the growth inhibition in assay [1] is -10.1%; in assay [2], -5.7%; in assay [3], 8%; in assay [4], -0.95%; in assay [5], 1.7%; in assay [6] it was 14.9%.

Regarding `CCCCC(O)C(C)(C)C` (configuration not stated), the growth inhibition is 1.5% in assay [1]; -8.65% in assay [2]; 3.55% in assay [3]; 6.55% in assay [4]; 9.65% in assay [5]; 7.2% in assay [6].

Take `CC1(C)C(=O)C(C)(C)C1=NN`: the growth inhibition is 7.5% in assay [1]; 11.8% in assay [2]; -4.45% in assay [3]; 3% in assay [4]; -4.9% in assay [5]; 23.9% in assay [6].

Consider `COc1ccc(NC(=S)N(CCC#N)C2CCCCC2)cc1`, for which the growth inhibition is -1.1% in assay [1]; -24.3% in assay [2]; -3% in assay [3]; 16.8% in assay [4]; -1.5% in assay [5]; -4.05% in assay [6].

For `CC(=O)Oc1ccccc1C#CC(=O)O`, the growth inhibition in assay [1] is 17.3%; in assay [2], 25.6%; in assay [3], 34%; in assay [4], -1.2%; in assay [5] it was -0.7%; in assay [6] it was 15.4%.

Turning to `CCC12CC(=O)CCC1CCc1ccc(OC)c(OC)c12` (configuration not stated), the growth inhibition in assay [1] was -14.6%; in assay [2], 15.9%; in assay [3], -2.4%; in assay [4], -7.2%; in assay [5] it was 18.4%; in assay [6], 22.2%.

For `CC12C3CC4C5CC(C(C53)[C@@H]1NCc1ccccc1)C42` (some centres not stated), the growth inhibition in assay [1] is 44.8%; in assay [2], 6.8%; in assay [3], 19.2%; in assay [4], 35.4%; in assay [5] it was 32.9%; in assay [6], 21.9%.

In the case of `SC1c2ccccc2-c2ccccc21`, the growth inhibition was 30.1% in assay [1]; 2.75% in assay [2]; 7.5% in assay [3]; 7.25% in assay [4]; -30.2% in assay [5]; 1.7% in assay [6].

With `O=C1CSC(c2ccccc2F)N1c1ncccn1` (configuration not stated), the growth inhibition in assay [1] is -3.2%; in assay [2], -6.8%; in assay [3], 0.75%; in assay [4] it was -20.8%; in assay [5], 8%; in assay [6], -1.4%.

For the compound `CC(C)Oc1c(O)c2c3c(oc(=O)n3C=CC2c2ccccc2)c1OC(C)C` (configuration not stated), the growth inhibition was 86.8% (active) in assay [1]; 86.9% (active) in assay [2]; 88.2% (active) in assay [3]; 86.6% (active) in assay [4]; 85.5% (active) in assay [5]; 82.3% (active) in assay [6].

In the case of `CC1CN(CC2COc3ccccc3O2)C(C)CN1` (configuration not stated), the growth inhibition was 61.8% in assay [1]; 17.4% in assay [2]; 57.2% in assay [3]; 58.5% in assay [4]; 53.4% in assay [5]; 34.2% in assay [6].

For the compound `O=C(O)c1ccc2c([N+](=O)[O-])cccc2n1`, the growth inhibition in assay [1] is 33.5%; in assay [2] it was 19.2%; in assay [3] it was 14.3%; in assay [4], -44%; in assay [5], 1.15%; in assay [6] it was 19.9%.

As for `CC(=O)Nc1cccc(OCOc2ccc([N+](=O)[O-])cc2)c1`, the growth inhibition in assay [1] is -4.65%; in assay [2], 20.3%; in assay [3] it was 30.4%; in assay [4], -2.6%; in assay [5] it was 22.6%; in assay [6] it was 40.8%.

Take `COC(=O)c1s/c(=N\C(=S)N(C)C)n(-c2ccccc2)c1C(=O)OC`: the growth inhibition in assay [1] was 5.3%; in assay [2] it was 20.2%; in assay [3], -0.1%; in assay [4], 15.2%; in assay [5] it was -8.85%; in assay [6], 11.2%.

In the case of `CC(=O)[C@H]1[C@H](C)C[C@H]2[C@@H]3CCC4=CC(=O)CC[C@]4(C)[C@@]3(F)C(=O)C[C@@]21C`, the growth inhibition was -5.45% in assay [1]; 1.2% in assay [2]; -3.3% in assay [3]; -28.4% in assay [4]; 6% in assay [5]; 4% in assay [6].

Regarding `COc1cc(C2C(C(C)=O)=C(C)Oc3cc4c(cc32)OCO4)cc(OC)c1O` (configuration not stated), the growth inhibition in assay [1] is 21.1%; in assay [2], 2.5%; in assay [3], -0.25%; in assay [4], 4.15%; in assay [5], 10.1%; in assay [6], 35.5%.

Consider `O.O.[Cl][Pt+2][Cl].[NH-]CC1(C[NH-])CCCCC1`, for which the growth inhibition was 10.4% in assay [1]; 5.7% in assay [2]; 11.8% in assay [3]; 18.5% in assay [4]; 8.75% in assay [5]; -30.1% in assay [6].

As for `Cc1ccc(S(=O)(=O)N(CCO)CCCO)cc1`, the growth inhibition was -16.7% in assay [1]; -43.3% in assay [2]; -9.95% in assay [3]; 5.1% in assay [4]; -35.3% in assay [5]; 1.7% in assay [6].

Regarding `CC1(CCl)Nc2ccccc2C(=O)N1c1ccccc1` (configuration not stated), the growth inhibition in assay [1] is 6.65%; in assay [2], -6.2%; in assay [3] it was 16.4%; in assay [4] it was 4.2%; in assay [5], 28.4%; in assay [6], 8.5%.

In the case of `CC(C)(N)CNCCO`, the growth inhibition in assay [1] was -3.25%; in assay [2], 2.05%; in assay [3], -8.9%; in assay [4], -18.1%; in assay [5], -1.7%; in assay [6], 0.4%.

Consider `CCC(Nc1nncs1)Nc1nncs1`, for which the growth inhibition in assay [1] was -21.9%; in assay [2], 22.6%; in assay [3] it was 2.2%; in assay [4], -20.9%; in assay [5] it was 2.95%; in assay [6], -3%.

Turning to `CCOc1ccc(N2CCN(C(=O)Nc3ccccc3OC)CC2)cc1`, the growth inhibition is -4.1% in assay [1]; -6.2% in assay [2]; -1.8% in assay [3]; -47.5% in assay [4]; 21.1% in assay [5]; -3.95% in assay [6].

Consider `CCOC(=O)C(NC(=O)OC(C)(C)C)C(=O)OCC`, for which the growth inhibition in assay [1] was -43.2%; in assay [2], -90.8%; in assay [3], -33.1%; in assay [4], -28.9%; in assay [5], 2.6%; in assay [6], -27.4%.

On to `Cc1c2c([nH]c(=O)c1C)C=CC(Br)C2Br` (configuration not stated), for which the growth inhibition in assay [1] is -0.7%; in assay [2], 0.55%; in assay [3] it was 1.5%; in assay [4], 3.2%; in assay [5], 0.2%; in assay [6], 6.95%.

For `COc1cccc2c1CC/C(=C\c1ccccn1)C2=O`, the growth inhibition in assay [1] was 98.5% (active); in assay [2] it was 99.1% (active); in assay [3] it was 98.9% (active); in assay [4], 97.8% (active); in assay [5], 98.8% (active); in assay [6], 99.2% (active).

For the compound `COc1ccc(OC)c2c3c([nH]c12)C(=O)Nc1nc(N)nc(N)c1C3`, the growth inhibition in assay [1] was 42.9%; in assay [2], 19.9%; in assay [3], 30.4%; in assay [4] it was 21.8%; in assay [5] it was 31.9%; in assay [6], 40.5%.

`CC(C)(C)OC(=O)C1CCC/C1=N/Nc1ccc([N+](=O)[O-])cc1[N+](=O)[O-]` (configuration not stated): the growth inhibition in assay [1] was -38.3%; in assay [2] it was -46%; in assay [3], 10.3%; in assay [4], 24.2%; in assay [5], 20.7%; in assay [6], -11.6%.
